From PubChem BioAssay

How the values were obtained:
[1] = system: Human papillomavirus type 1a protein E7 (residues 44-93); assay: small molecules binding HPV E7 44-93 – biochemical, small-molecule microarray, residues 44-93, 635 nm fluorescence, primary screen (AID 1108); details: fluorescence 635 nm, higher = more signal;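 note: E7 fragment applied at 1 µg/mL in TBST for 1 h at 4 C; score combines spot fluorescence with its signal to noise ratio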
[2] = hepatitis C replication reporter changes, two-sided – Huh7 cells, luciferase reporter, HCV replication inhibitor project, primary screen (AID 1109); details: Huh7 HCV replicon luciferase reporter, 48 h; higher = more signal;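 note: huh7 hepatoma cells harbouring a luciferase neomycin HCV replicon reporter; luciferase luminescence as measure of HCV replicon replication; test concentration not given here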
[3] = biological target: Left-right determination factor 2 (Homo sapiens) (UniProt O00292); assay: small molecules binding LEFTY2 protein – biochemical, small-molecule microarray, 635 nm fluorescence scan, primary screen (AID 1110); details: higher = more signal
[4] = biological target: Calmodulin-1 (Homo sapiens) (UniProt P0DP23); assay: small molecules binding calmodulin-1 with EGTA – biochemical, small-molecule microarray, Cy5-labelled CALM1, profiling panel (AID 1111); details: Cy5-CALM1 binding fluorescence, higher = more signal;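 note: labelled calmodulin applied in Tris saline Tween buffer holding calcium plus EGTA and DTT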
[5] = biological target: Calmodulin-1 (Homo sapiens) (UniProt P0DP23); assay: small molecules binding Ca-loaded calmodulin-1 – biochemical, small-molecule microarray, Cy5-labelled CALM1, plus calcium, artefact control for SMM control-protein annotation, profiling panel (AID 1112); details: Cy5-CALM1 binding fluorescence, higher = more signal;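 note: score merges spot fluorescence with signal to noise from triplicate slides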
[6] = probe aWnt5a binding to arrayed compounds – biochemical, biotinylated probe, 635/667 nm fluorescence, primary screen (AID 1113); details: small-molecule microarray, higher = more signal;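 note: score merges 667 nm fluorescence intensity with signal-to-noise per printed feature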
[7] = probe aShh binding to arrayed compounds – biochemical, biotinylated probe, 635/667 nm fluorescence, primary screen (AID 1114); details: small-molecule microarray, higher = more signal;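 note: probe is biotin-labelled aShh protein from a stem cell growth factor screen; measures binding of labelled protein to compounds printed on the slide; score merges feature fluorescence at 667 nm with signal-to-noise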
[8] = probe aNog binding to arrayed compounds – biochemical, biotinylated probe, 635/667 nm fluorescence, primary screen (AID 1115); details: small-molecule microarray, higher = more signal;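 note: probe is biotinylated aNog protein used at 0.15 µg/mL for 1 h at 4 C; z-score combines 667 nm fluorescence of each spot with its signal to noise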
[9] = biological target: Torsin-1A-interacting protein 1 (Homo sapiens) (UniProt Q5JTV8); assay: compound microarray binding of lysate hLAP1 – cell lysate, small-molecule microarray, COS7 lysate, 635/667 nm fluorescence, primary screen (AID 1116); details: 635 nm fluorescence, higher = more signal
[10] = biological target: Alpha-bungarotoxin (Bungarus multicinctus) (UniProt P60615); assay: compounds binding labelled alpha-BTX control protein – biochemical, small-molecule microarray, Alexa647 label, 635/667 nm fluorescence, artefact control for SMM control protein annotation, profiling panel (AID 1117); details: alpha-BTX-A647 binding fluorescence, higher = more signal
Sequence of Alpha-bungarotoxin (Bungarus multicinctus) (P60615 whole entry, looked up): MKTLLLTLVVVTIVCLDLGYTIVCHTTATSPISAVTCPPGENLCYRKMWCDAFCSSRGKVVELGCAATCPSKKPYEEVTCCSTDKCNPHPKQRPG

Sequence of Left-right determination factor 2 (Homo sapiens) (O00292 whole entry, looked up): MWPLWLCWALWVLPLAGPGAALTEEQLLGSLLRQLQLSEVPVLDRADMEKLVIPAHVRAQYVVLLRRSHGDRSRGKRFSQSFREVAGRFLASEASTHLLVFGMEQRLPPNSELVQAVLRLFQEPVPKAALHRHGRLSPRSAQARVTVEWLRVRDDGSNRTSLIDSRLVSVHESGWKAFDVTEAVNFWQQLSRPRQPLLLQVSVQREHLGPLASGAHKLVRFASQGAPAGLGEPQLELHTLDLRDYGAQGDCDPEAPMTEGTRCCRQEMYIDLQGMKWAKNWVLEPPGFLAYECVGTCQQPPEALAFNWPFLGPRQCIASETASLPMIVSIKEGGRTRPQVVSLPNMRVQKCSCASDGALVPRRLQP
Sequence of Torsin-1A-interacting protein 1 (Homo sapiens) (Q5JTV8 whole entry, looked up): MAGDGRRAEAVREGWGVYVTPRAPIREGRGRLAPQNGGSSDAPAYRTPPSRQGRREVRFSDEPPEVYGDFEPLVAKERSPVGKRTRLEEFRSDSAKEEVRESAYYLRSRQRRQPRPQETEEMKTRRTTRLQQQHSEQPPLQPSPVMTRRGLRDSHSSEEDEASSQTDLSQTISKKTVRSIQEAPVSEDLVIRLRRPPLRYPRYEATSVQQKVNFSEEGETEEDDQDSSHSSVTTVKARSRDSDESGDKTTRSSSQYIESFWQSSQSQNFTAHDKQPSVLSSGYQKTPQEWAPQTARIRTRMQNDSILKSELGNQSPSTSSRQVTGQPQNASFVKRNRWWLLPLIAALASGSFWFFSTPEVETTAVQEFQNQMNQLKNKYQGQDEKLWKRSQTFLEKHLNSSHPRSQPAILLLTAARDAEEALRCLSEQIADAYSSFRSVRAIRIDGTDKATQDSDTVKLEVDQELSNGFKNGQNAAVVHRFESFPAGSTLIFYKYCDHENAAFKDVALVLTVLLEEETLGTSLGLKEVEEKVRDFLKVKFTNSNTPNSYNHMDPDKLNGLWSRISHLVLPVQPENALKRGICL

Structure (SMILES) | composite z-score [1] | z-score [2] | composite z-score [3] | composite z-score [4] | composite z-score [5] | composite z-score [6] | composite z-score [7] | composite z-score [8] | composite z-score [9] | composite z-score [10]
CCOc1cc(C(O)C2C=CC3C(=O)N(C4CCCCC4)C(=O)C3N2Nc2ccc(OC)cc2)ccc1O (stereo not given) | 1.41 | -0.352 | 0.208 | 1.13 | 0.505 | 0.0182 | 0.06 | 0.796 | 0.327 | 1.64
CC(C)CNC(=O)[C@@]1(c2ccc([N+](=O)[O-])cc2)CC(=O)N(C2CCCCC2)[C@@H]1c1ccc(CO)cc1I | 1.11 | -2.3 | -0.609 | 0.779 | 0.379 | -0.0417 | -0.16 | -0.279 | 0.341 | 0.817
C[C@]1(C(=O)O)c2ccccc2C(=O)N(Cc2ccccc2)[C@H]1c1ccc(CO)cc1 | -0.633 | -0.413 | -2.19 | 0.139 | 1.2 | -0.204 | -0.291 | 0.562 | -0.0514 | -1.04
COC(=O)[C@H](Cc1ccccc1)N1CC(/C=C/C2CC2)=C[C@@H]1[C@@H](O)Cc1ccccc1 | 1.31 | -1.33 | 1.04 | 0.48 | -0.513 | 0.0079 | -0.0035 | 0.131 | 0.0412 | 0.737
COC(=O)C1(Cc2ccccc2)C=C2C(=C(c3ccccc3)C(=O)C2C)CN1 (stereo not given) | -0.964 | -1.53 | -0.871 | 0.648 | 1.18 | 1.11 | 2.71 | 1.05 | 1.22 | 0.0329
CCCCC(=C=CC[C@@H](O)c1ccc(OCCO)cc1)C[C@@H](O)COCc1ccccc1 | -0.548 | -1.45 | 0.141 | -0.686 | -0.244 | 0.0044 | 0.0796 | -0.213 | 1.89 | -0.324
C[C@]1(C(=O)NC2CC2)c2ccccc2C(=O)N(Cc2ccc(OC(F)(F)F)cc2)[C@H]1c1ccc(CO)cc1 | -0.633 | -0.144 | -1.07 | -0.42 | 0.479 | -0.0792 | -0.0243 | 0.625 | 0.297 | 0.585
C=CC1c2cc(O)c(OC)cc2CCN1Cc1sc2ccccc2c1Cl (stereo not given) | 1.38 | -1.78 | 0.0792 | 0.248 | 0.237 | -0.107 | 0.0796 | -0.0132 | 0.47 | 1.47
COc1cc(OC)c(C(O)C2C=CC3C(=O)N(c4ccccc4)C(=O)C3N2Nc2ccc(C#N)cc2)cc1Br (stereo not given) | 1.36 | -0.519 | 0.0166 | 2.19 | 0.992 | 0.471 | 0.196 | 0.81 | 2.18 | 2.42
CC(C)(C)OC(=O)CC[C@]1(C(=O)NCCN2CCOCC2)N=C(c2ccc(OCCCO)cc2)O[C@H]1c1ccccc1N=[N+]=[N-] | 0.775 | 1.08 | 0.245 | 1.3 | 0.374 | 0.0229 | 0.0214 | 1.73 | 1.7 | 1.04
COc1ccc([Si](C)(C)[C@H]2[C@H](CCn3cc([C@H](O)c4ccccc4)nn3)O[C@@]3(C(=O)N(Cc4ccc(N5CCC5=O)cc4)c4ccccc43)[C@@H]2C)cc1 | 0.73 | -0.917 | 0.656 | -0.468 | -0.217 | -0.16 | -0.138 | -0.103 | 0.273 | 0.54
O=c1cccc(-c2cccc(Cl)c2)o1 | 0.0546 | 0.268 | 0.128 | -0.137 | -0.137 | -0.228 | -0.338 | -0.229 | 0.432 | 0.0698
CC(C)N1CC=CC23O[C@@H]4C=CCCOC(=O)C4[C@H]2C(=O)N(CCO)[C@@H]3C1=O (stereo not given in full) | -0.478 | 0.516 | -0.289 | -0.343 | -0.348 | -0.224 | -0.282 | -0.0852 | -0.494 | -0.048
C=C(C(=O)CC[C@H](OC(=O)c1cccnc1)c1ccc(CO)o1)C(C)C | 0.362 | -1.43 | 0.584 | 0.627 | -0.316 | 0.0973 | 0.39 | 0.013 | 1.18 | 1.19
O=C1OCC=C[C@H]2OC34C=CCN(Cn5nnc6ccccc65)C(=O)[C@H]3N(CCCCCCO)C(=O)[C@@H]4[C@@H]12 (stereo not given in full) | -0.0554 | -0.113 | -1.14 | -0.129 | -0.004 | -0.152 | -0.16 | 0.162 | 3.14 | -0.608
CN(C)CCCNC(=O)[C@@]1(c2ccc([N+](=O)[O-])cc2)CC(=O)N(CC23CC4CC(CC(C4)C2)C3)[C@@H]1c1ccc(CO)cc1 | 1.23 | -3.26 | 0.364 | 1.43 | 0.398 | 0.249 | 0.806 | 2.24 | 2.35 | 1.83

Structure (SMILES) | composite z-score [1] | z-score [2] | composite z-score [3] | composite z-score [4] | composite z-score [5] | composite z-score [6] | composite z-score [7] | composite z-score [8] | composite z-score [9] | composite z-score [10]
Cc1ccc(S[C@]2(C(=O)O)CC(=O)N(Cc3ccccc3Cl)[C@@H]2c2ccc(CO)cc2)cc1 | 0.459 | -0.828 | -1.54 | 0.459 | 0.644 | -0.192 | 0.131 | 0.549 | 0.0695 | 1.57
O=C1O[C@H](c2ccccc2)[C@H](c2ccccc2)N2[C@H]1[C@@H](C(=O)O)[C@]1(C(=O)Nc3ccccc31)[C@H]2c1ccc(O)cc1 | 0.49 | -0.361 | -0.274 | -0.2 | -0.262 | -0.1 | -0.262 | 0.101 | -0.321 | -0.286
C=CCOC(=O)[C@H]1[C@@H]2C(=O)O[C@@H](c3ccccc3)[C@@H](c3ccccc3)N2[C@@H](c2ccc(OCCOC(=O)[C@H]3C[C@H]4C(=O)N[C@@H](Cc5ccccc5)C(=O)N4[C@H]3c3cccc(OCCO)c3)cc2)[C@]12C(=O)Nc1ccc(I)cc12 | 1.38 | -1.68 | 0.692 | 0.384 | 0.334 | 0.0004 | -0.144 | -0.175 | 1.25 | 1.35
C=CCOC(=O)[C@@H]1[C@H]2C(=O)O[C@H](c3ccccc3)[C@H](c3ccccc3)N2[C@H](c2ccc(OCCOC(=O)[C@H]3C[C@H]4C(=O)N[C@@H](CCCCNC(C)=O)C(=O)N4[C@H]3c3cccc(OCCO)c3)cc2)[C@@]12C(=O)Nc1ccc(I)cc12 | 0.721 | -1.03 | 0.642 | 0.277 | -0.759 | -0.096 | 0.0725 | -0.0317 | 0.97 | 1.54
CCOC(=O)C1=CC[C@@H](c2ccccc2C(F)(F)F)N(S(=O)(=O)c2ccc(C)cc2)C1 | 0.648 | -2.98 | 0.613 | 2.07 | 1.07 | 0.274 | 0.584 | -0.395 | 1.5 | 1.49
COc1ccc(C(O)C2C=CC3C(=O)N(c4ccccc4)C(=O)C3N2Nc2ccccc2)cc1OCc1ccccc1 (stereo not given) | 1.48 | -0.412 | 0.0977 | 0.552 | 0.734 | 0.165 | 0.123 | 1.26 | 0.618 | 1.4
COCCOC(=O)N1C(=O)[C@@]2(c3ccccc31)[C@H](c1ccc(OCCO)cc1)N1[C@H](c3ccccc3)[C@H](c3ccccc3)OC(=O)[C@H]1[C@@H]2C(=O)Nc1nc2ccccc2s1 | 1.34 | -1.33 | 0.492 | 1.68 | 0.397 | 0.0431 | -0.0769 | 0.516 | 0.903 | 1.13
CN1C(=O)C2C=CC(C(O)C3CCCCC3)N(N3CCCCC3)C2C1=O (stereo not given) | 1.47 | -0.306 | 0.194 | 0.407 | -0.331 | 0.164 | 0.109 | 1.31 | 1.4 | 1.66
C=C[C@@H](COC(C)=O)NS(=O)(=O)c1ccc(Br)cc1 | 0.487 | -0.178 | 0.219 | -0.271 | -0.144 | -0.0478 | -0.0643 | -0.538 | -0.0651 | 0.225
Cc1ccc(S[C@]2(C(=O)NCC(F)(F)F)CC(=O)N(Cc3ccccc3)[C@@H]2c2ccc(CO)cc2)cc1 | -0.341 | -1.54 | -1.73 | -0.23 | 0.526 | -0.169 | -0.268 | -0.186 | 0.122 | -0.0421
CC(C)N1C(=O)[C@@]2(c3ccc([N+](=O)[O-])cc3)CC(=O)N(C3CCCCC3)[C@@H]2c2ccc(CO)cc21 | -0.242 | 0.711 | 0.11 | -0.561 | -0.593 | -0.1 | -0.0553 | -0.305 | 0.214 | 0.329
C=C(C(=O)CC[C@H](OC(=O)c1cccnc1)c1cccc(OCCO)c1)C(C)C | 0.074 | -3.63 | -0.507 | -1.21 | -1.58 | -0.124 | 0.0952 | 0.151 | 0.307 | -0.0234
C=CCC(OC(C)=O)[C@@H]1[C@@H](N(Cc2cc3ccccc3o2)C(=O)Cc2ccc(F)cc2)c2cc(OCCCO)ccc2N1C(=O)c1ccc2ccccc2n1 (stereo not given in full) | -0.221 | 0.476 | -0.139 | -0.408 | -0.12 | 0.0179 | -0.426 | 0.14 | -0.103 | 0.222
[N-]=[N+]=Nc1ccccc1C[C@]1(C(=O)NCc2ccccc2)N=C(c2ccc(OCCCO)cc2)O[C@H]1c1ccccc1 | 1.08 | -1.58 | -0.397 | 2.03 | 0.848 | 0.0357 | 0.28 | 1.85 | 1.39 | 1.77
O=C1O[C@@H](c2ccccc2)[C@@H](c2ccccc2)N2[C@@H](c3ccc(O)cc3)[C@]3(C(=O)Nc4ccc(C#CCCO)cc43)[C@@H](C(=O)Nc3nc4ccccc4s3)[C@H]12 | 1.23 | -0.0469 | 0.173 | 0.289 | -0.331 | -0.0405 | 0.108 | 0.128 | 1.2 | 1.66
CCCCC(CC)C(O)C1C=CC2C(=O)N(c3ccccc3)C(=O)C2N1Nc1ccc([N+](=O)[O-])cc1 (stereo not given) | 1.37 | -0.127 | 0.362 | 1.68 | -0.371 | -0.0519 | -0.258 | -0.623 | 0.513 | 1.27
